Compounds without any hit were thinned out: in the full panel of roughly 79,000, 15% have a hit. The source made the active and inactive calls. Rule as the data show it: active = growth inhibition above about 70%; inactive = the rest.

One test can be described thus: NCI Yeast Anticancer Drug Screen. Data for the mlh1 rad18 strain (AID 175). Conditions: S. cerevisiae mlh1 rad18 strain growth inhibition; at 50.0 µM (retest, dose inferred, filed as 5.0); active compounds read high. The essentials: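 Compound-treated yeast growth, normalised to vehicle controls. Strain bears defined DNA repair mutations.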
As to `CCCOC(=O)CCCC(=O)N(CC)CC`, the growth inhibition was -11% (inactive). On to `CCOC(=O)C(=O)CC1=Nc2ccccc2SC(c2cccc(C)c2)C1` (stereo not given), for which the growth inhibition is 97% (active). The same measure, in the same setting: with `COc1cc2c(c(-c3cn(C)c4ccccc34)c1OC)OCO2` the figure was 35% (inactive). For `COC(=O)c1c(C)cccc1C1CN=NC12Cc1ccc(C)c(C)c1C2=O` (stereo not given), the growth inhibition was 57% (inactive). On the same count and under the same terms, with `CCCCCCCCCCC(=O)CC(=O)c1c(O)cccc1O` the figure was 16% (inactive); with `CCCCCCNC(=S)N/N=C(\C)c1ccccn1`, 93% (active); with `Oc1ccc(N=Nc2ccc(Cl)cc2)cc1O`, 98% (active). Same read-out and setting: the value for `CCO/C=C1\N=C(C(O)(c2ccc(Cl)cc2)c2ccc(Cl)cc2)OC1=O` was 10% (inactive); that for `Clc1ccc(CN2COc3c(ccc4cccnc34)C2)cc1` was 95% (active). As for `Cc1nc(C(N)=S)sc1/C(CC(=O)C(=O)Nc1cccc2ccc(O)cc12)=N\NC(=O)c1ccncc1`, the growth inhibition is 35% (inactive).

Take `Nc1ncc(C(=O)c2ccccc2)cc1[N+](=O)[O-]`: the growth inhibition is -87% (inactive). On the same count and under the same terms, with `O=C1C2C3C=CC(C3)C2C(=O)C2C3C=CC(C3)C12` (stereo not given) the figure was 98% (active). On the same count and under the same terms, the value for `CCCCOC(=O)c1cnc[nH]c1=O` was 12% (inactive); that for `N#CC(c1ccc(Cl)cc1)c1ccc([N+](=O)[O-])cc1` (stereo not given) was 88% (active). `CN(C)C(N)=NC#N`: the growth inhibition is 71% (active). Still for that read-out and setting: with `CCCCc1c(O)c(N=NC(=O)C[n+]2ccccc2)c2ccccc2c1O` the figure was 21% (inactive); with `CCOC(=O)C(=O)Nc1nc2c(s1)C(=O)c1ccccc1C2=O`, 94% (active); with `COc1ccc(C(=O)Nc2ccccc2[N+](=O)[O-])cc1`, 0% (inactive). On the same count and under the same terms, with `COc1ccccc1NC(=O)/C(=C/n1c(=S)sc2ccccc21)C(C)=O` the figure was 14% (inactive).

On to `Cc1ccc(C)c(C(=O)/C=C/C(=O)O)c1`, for which the growth inhibition is 98% (active).

Staying with this test, now noted: S. cerevisiae mlh1 rad18 strain growth inhibition; at 50.0 µM; active compounds read high.
As for `CCCCN(CCC(=O)O)c1ccc(/C=C\c2ccnc3ccccc23)cc1`, the growth inhibition is 93% (active). Still for that read-out and setting: with `CC1CC(N)=NC1C(=O)NCCC#N` (stereo not given) the figure was 66.7% (inactive); with `O=C(CC1(O)CCCCC1)OC1CCCC1`, 6.2% (inactive); with `CN(C)c1nc(-c2ccccc2)cc(-c2ccc(O)cc2)n1`, 68.2% (inactive).

For `Oc1cc(C(c2ccccc2)c2ccccc2)c2ccccc2c1O`, the growth inhibition was 97.8% (active). Regarding `C(=P(c1ccccc1)(c1ccccc1)c1ccccc1)[P+](c1ccccc1)(c1ccccc1)c1ccccc1`, the growth inhibition was 99.2% (active). The same measure, in the same setting: with `COC(=O)c1ccc(CCc2cc(O)ccc2O)cc1` the figure was 98.8% (active). Still for that read-out and setting: with `CCCCCCCCCCN` the figure was 46.8% (inactive); with `CC[N-]c1nncs1.CC[N-]c1nncs1.CC[N-]c1nncs1.CC[N-]c1nncs1.[Cl][Rh][Cl]`, 97.6% (active).

Take `CC(C)C1=CC23CCC4C(C)(C(=O)O)CCCC4(C)C2CC1CC3C#N` (stereo not given): the growth inhibition was 98.2% (active). As to `COc1ccc(/C(Cl)=C(\C=O)c2ccc(Cl)cc2)cc1`, the growth inhibition is 19.8% (inactive).

Regarding `CCOC(=O)Cc1csc(/N=C\c2c(O)c3ccccc3oc2=O)n1`, the growth inhibition was 41.4% (inactive). Still for that read-out and setting: with `Cc1cccc(/C=N/NC(=S)Nc2ccccc2)n1` the figure was 89.3% (active); with `Nc1nn2c(C(Br)Br)cc(C(Br)Br)nc2c1[N+](=O)[O-]`, 99.5% (active). The same measure, in the same setting: with `c1ccc2nc3ccccc3nc2c1` the figure was 75% (active); with `O=c1ccc2nc3ccccc3ccc-2c1`, 62.5% (inactive); with `C=CCOCC(C)OC(=O)C(C)C` (stereo not given), 63.2% (inactive). For `CCCCCCOC(=O)CCC(=O)OCCCCCC`, the growth inhibition is 24.1% (inactive).

Consider `CC(=O)C(C(C)=O)C1C=CC=CC=C1`, for which the growth inhibition was 96.9% (active). In the case of `CCCOC(=O)CCCC(=O)N(CC)CC`, the growth inhibition was 19.5% (inactive). On the same count and under the same terms, the value for `CCOC(=O)C(=O)CC1=Nc2ccccc2SC(c2cccc(C)c2)C1` (stereo not given) was 97.5% (active). For the compound `COc1cc2c(c(-c3cn(C)c4ccccc34)c1OC)OCO2`, the growth inhibition was 41.9% (inactive). Same read-out and setting: the value for `COC(=O)c1c(C)cccc1C1CN=NC12Cc1ccc(C)c(C)c1C2=O` (stereo not given) was 72.8% (active). With `CCCCCCCCCCC(=O)CC(=O)c1c(O)cccc1O`, the growth inhibition was 1.5% (inactive). With `CCCCCCNC(=S)N/N=C(\C)c1ccccn1`, the growth inhibition is 91.2% (active).

In the case of `Oc1ccc(N=Nc2ccc(Cl)cc2)cc1O`, the growth inhibition is 98.2% (active).

As to `CCO/C=C1\N=C(C(O)(c2ccc(Cl)cc2)c2ccc(Cl)cc2)OC1=O`, the growth inhibition was 34% (inactive). The same measure, in the same setting: with `Clc1ccc(CN2COc3c(ccc4cccnc34)C2)cc1` the figure was 93% (active); with `Cc1nc(C(N)=S)sc1/C(CC(=O)C(=O)Nc1cccc2ccc(O)cc12)=N\NC(=O)c1ccncc1`, 16.4% (inactive); with `Nc1ncc(C(=O)c2ccccc2)cc1[N+](=O)[O-]`, -0.8% (inactive).

For the origin of these results see PubChem BioAssay (NCI).
